Screening data: PubChem, National Center for Advancing Translational Sciences (NCATS)
Only some compounds are listed: those with a hit (about 6% of all), similar ones and a draw of the others.
D1 agonist – activates the human D1 dopamine receptor; P21728; HEK293 T-REx D1 cells, calcium flux, agonist mode; activation, % at 2 µM; 360,000 compounds, 1% hits; AID 504660; in the data active means activation above about 30%; further: 0% is about no effect
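Inducible HEK293 T-REx D1 cells, force-coupled to calcium signalling, were plated at 4000 cells/well with tetracycline and held overnight at 30 C. After no-wash calcium dye loading, compound-evoked calcium rise over 180 s flagged agonists.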
D3 ag – D3 dopamine receptor (human) agonism; max activation, %; AID 652048; 410,000 compounds, 0.58% hits; D3R DiscoveRx beta-arrestin cells, luminescence, 90 min; in the data active means max activation above about 30%; further: 0% is about no effect
Target sequence (P35462 whole entry, looked up): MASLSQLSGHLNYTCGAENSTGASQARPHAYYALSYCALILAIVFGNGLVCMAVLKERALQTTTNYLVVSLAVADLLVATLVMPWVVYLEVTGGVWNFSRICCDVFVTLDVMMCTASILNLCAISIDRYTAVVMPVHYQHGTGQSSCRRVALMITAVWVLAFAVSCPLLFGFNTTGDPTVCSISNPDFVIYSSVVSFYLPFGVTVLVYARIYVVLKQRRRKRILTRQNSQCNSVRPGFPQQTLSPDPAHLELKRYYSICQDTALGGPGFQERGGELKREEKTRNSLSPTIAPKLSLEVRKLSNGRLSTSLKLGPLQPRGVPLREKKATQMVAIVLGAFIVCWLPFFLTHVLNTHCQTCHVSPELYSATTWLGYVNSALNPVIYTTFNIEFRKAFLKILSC
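Agonist mode: compounds and dopamine controls were applied to plated cells for 90 min at 37 degrees C after an overnight attachment at 1500 cells/well. Luminescent read-out followed 30 - 60 minutes at room temperature with DiscoveRx detection reagent.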
D1 potentiator – human D1 dopamine receptor positive modulation | AID 504651 | potentiation, % at 10 µM | HEK293 TREx D1 cells, calcium flux, dopamine EC20 potentiation | 360,000 compounds, 0.036% hits | P21728; in the data active means potentiation above about 30%; further: 0% is about no effect
D3 antag – D3 dopamine receptor (human) antagonism; P35462; D3R cells, DiscoveRx beta-arrestin luminescence, antagonist mode; stronger effect = lower value; max response, negative = inhibition, %; 360,000 compounds, 2.5% hits; AID 652054; in the data active means max response below about -50%; inconclusive means no clear call, values can overlap the other calls; further: on the % scale 0 is the no-effect control and ±100 the full control effect
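Cells expressing the human receptor were seeded at 1500 cells/well, incubated overnight at 37 degrees C in 5% CO2, then exposed to library compounds with dopamine controls for 90 minutes at 37 degrees C before luminescent detection.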
D1 antag – human D1 dopamine receptor antagonism | P21728 | HEK293 TREx D1 cells, calcium flux, dopamine EC80; stronger effect = lower value | activity change, negative = inhibition, % at 10 µM | 360,000 compounds, 3.2% hits | AID 504652; in the data active means activity change below about -30%; further: on the % scale 0 is the no-effect control and ±100 the full control effect
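Inducible Hek293 Trex D1 cells (tetracycline, overnight, 30 C). Calcium dye 30–90 min RT. Antagonist mode: EC80 dopamine added after 180 s compound read.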
Starred values were filed as active, the others as inactive; ? = inconclusive; nt = not tested or not shown; ! = not active in a repeat.

SMILES	D1 agonist	D3 ag	D1 potentiator	D3 antag	D1 antag
COCCNc1nc(NCCOc2ccccc2Cl)c2sc(-c3ccccc3)cc2n1	nt	58.0*	nt	14.7	nt
Cc1cc(S(=O)(=O)Nc2ccc(-c3ccc(N4CCCCCC4)nn3)cc2)c(C)cc1Cl	2.2	12.9	0.8	nt	3.9
O=C(O)c1ccc(CS(=O)c2cccc(C(F)(F)F)c2)o1 (centres undefined)	8.6	0.7	-0.8	-10.4	-31.7*
COC(=O)CSC1=C(C#N)C(c2cccc(OC)c2)CC(=O)N1 (centres undefined)	3.8	-1.2	nt	2.8	-41.6*
Nc1nc(CN2CCN(Cc3ccccc3)CC2)nc(N2CCCc3ccccc32)n1	0.0	-12.6	-6.0	-21.1	-16.6
COc1ccc(NC(=O)c2ccc3c(=O)n4nc(Nc5cccc(Cl)c5C)sc4nc3c2)cc1	0.6	0.3	-2.5	nt	-4.6
CCCC(=O)NC(=S)Nc1ccccc1N1CCOCC1	1.4	2.2	-0.1	1.4	-2.2
Cn1cc(CCCC(=O)NCc2ccccc2Cl)c2ccccc21	2.8	8.9	-1.6	nt	-3.6
O=C(NNC(=S)NC(=O)c1cccc([N+](=O)[O-])c1)c1ccc(O)cc1	1.2	2.1	-1.8	-4.2	0.8
CN(Cc1ccccc1)C(=O)C(=O)Nc1ccc2nc3n(c(=O)c2c1)CCCCC3	2.7	2.0	-0.1	nt	-6.7
CCCCOC(=O)c1c(C)oc2c1cc(NS(=O)(=O)c1cc(OC)ccc1OC)c1ccccc12	1.3	4.2	-1.9	nt	-1.9
C/C(=N\NC(=O)COc1ccc([N+](=O)[O-])cc1)c1ccco1	0.2	0.0	4.1	29.2	5.6
O=C(OCn1nnc2ccccc2c1=O)c1cc(-c2ccccc2Cl)nc2ccccc12	2.7	25.5	-6.8	0.0	4.2
COc1ccc(OC)c(CCNC(=O)c2cc3c(=O)oc4ccc(C)cc4c3s2)c1	-0.2	3.2	-0.2	nt	-4.0
NC(=O)c1c(N)[nH]c(C(=O)c2ccccc2)c1-c1ccccc1Br	nt	-6.2	nt	-52.0*	nt
NS(=O)(=O)c1ccc(CCNC(=O)CNCCc2ccc(C(F)(F)F)cc2)cc1	-0.5	-4.3	-0.3	14.2	6.8
Cc1ccc(NS(=O)(=O)c2c(C)[nH]c(C)c2C(=O)N2CCCCC2)cc1C	1.2	1.0	-4.5	?	4.1
COc1cccc(C(=O)n2nc(-c3ccco3)nc2NCc2cccs2)c1	2.6	8.6	1.9	nt	5.7
CCOCCCN(Cc1ccco1)S(=O)(=O)c1csc(C(N)=O)c1	1.2	2.4	-8.6	2.2	-49.9*
Cc1ccc(C2CC(=O)Oc3cc(O)ccc32)cc1 (centres undefined)	5.2	0.0	-4.7	0.0	-30.1*
O=C(Nc1ccccc1N1CCCC1)c1cccc(Cl)c1Cl	1.7	-9.3	-1.6	-7.9	-31.7*
CCOc1ccccc1CNC(=O)C1CCN(c2nnc(-n3c(C)ccc3C)s2)CC1	-2.6	-6.5	0.8	nt	1.3
COc1ccc(/C=N/Nc2cc(C)nc(N3CCOCC3)n2)cc1	1.8	32.0*	-10.7	22.9	8.8
COC(=O)c1ccc(Cn2c(SCc3cccc(C)c3)nc3ccncc32)cc1	52.1*	-13.4	2.0	nt	-32.5*
COc1ccc(C)cc1NC(=O)CN(C)S(=O)(=O)c1ccc2c(c1)c(=O)n(C)c(=O)n2C	2.8	2.2	-1.6	-2.4	-30.2*!
SMILES	D1 agonist	D3 ag	D1 potentiator	D3 antag	D1 antag
Fc1cccc(Cl)c1CSc1nnnn1-c1ccc2c(c1)OCO2	7.7	-11.4	-5.6	-21.8	-32.1*
CC1(C)S[C@@H]2[C@H](NC(=O)[C@H](N)c3ccccc3)C(=O)N2[C@H]1C(=O)OCOC(=O)[C@@H]1N2C(=O)C[C@H]2S(=O)(=O)C1(C)C	nt	-4.2	nt	nt	nt
COc1ccc(-c2nn(-c3ccccc3)cc2C(=O)NCCCn2ccnc2)cc1	1.1	-18.5	-4.7	-14.9	-37.9*
Cc1ccc(S(=O)(=O)NC(CC(C)C)C(=O)NCC(c2ccco2)N2CCCCC2)cc1 (centres undefined)	2.9	-25.5	-6.0	-78.9*	12.6
COc1ccccc1NC(=O)C(=O)NCC(c1ccco1)N1CCc2ccccc2C1 (centres undefined)	1.6	-4.3	-2.1	-2.6	-8.0
Cc1cc(CN2CCN(c3ccccc3F)CC2)cs1	-0.1	0.1	-8.2	nt	-57.8*
O=[N+]([O-])c1cc(Cl)cc(/C=N\Nc2ccccn2)c1O	1.4	-34.1	-5.6	-106.2*	11.9
O=C(N/N=C/c1cc([N+](=O)[O-])cc([N+](=O)[O-])c1O)C(O)(c1ccccc1)c1ccccc1	3.8	-5.6	nt	-15.9	2.1
CCCn1nc(NS(C)(=O)=O)c2cc3cccc(C)c3nc21	2.4	0.0	2.2	-53.3*	4.3
CCS(=O)(=O)N1CCc2cc(C(=O)Nc3ccc(OC)cc3OC)ccc21	0.9	-0.4	-0.8	nt	-28.9
COc1ccc(-c2ncncc2-c2csc(C)n2)c(O)c1OC	-1.7	1.6	-1.3	1.4	1.6
Cc1nc2c(C#N)cnn2c2c1CCN2CC1CCCO1 (centres undefined)	0.0	43.1*	4.4	1.1	14.1
CC(C)(C)NC(=O)C(c1c[nH]c2ccccc12)N(C(=O)Cn1nnc(-c2ccc(Cl)cc2)n1)c1ccccc1F (centres undefined)	5.4	0.5	50.4*	33.0	-6.5
CCc1cccc(C)c1NC(=O)c1cc(S(=O)(=O)N(Cc2ccc(C(=O)OC)cc2)Cc2ccc(OC)c(OC)c2)ccc1F	5.2	0.1	1.7	nt	-37.9*
O=c1c2cccnc2n(Cc2ccc(Cl)cc2)c(=O)n1Cc1ccc(F)cc1	-0.6	0.9	-6.3	nt	-15.8
CSc1ccc(CCNc2ncnc3onc(C)c23)cc1	35.4*	5.7	-8.7	nt	-50.5*
O=C(Nc1ccc(N2CCN(C(=O)c3ccc(Cl)cc3)CC2)cc1)c1ccc2c(c1)OCCO2	7.9	43.1*	5.3	23.3	-14.6
Cc1ccccc1NC(=O)CCC(=O)N/N=C/c1ccncc1	11.3	-9.2	-2.8	-12.2	-40.5*
CCCn1c(N)c(N2CCCCC2)c(=O)n(CC(=O)Nc2ccc(OC(F)(F)F)cc2)c1=O	0.2	0.6	3.5	14.4	-30.0*
CC(=O)c1ccc(N2CCN(C(=O)c3cc4c(s3)CCCC4)CC2)cc1	3.3	-5.2	-6.4	-2.1	-34.6*
Cc1ccccc1OCC(O)CN1CCN(CC(O)COc2ccccc2C)CC1 (centres undefined)	53.5*	-18.0	-12.0	-57.4*	2.7
Cc1nc(-c2ccc(Cl)cc2)sc1CCNC(=O)C(=O)Nc1ccc(F)cc1F	0.7	5.6	-2.0	nt	-20.8
O=C(C1CCC(C(=O)N2CCc3ccccc32)CC1)N1CCc2ccccc21 (centres undefined)	1.6	-10.1	-5.4	-59.0*	1.6
Cc1cc(NS(=O)(=O)c2ccc(NC(=O)COc3c(C)cc(Br)cc3C)cc2)no1	88.2*!	7.4	-6.1	3.8	5.5
CCOC(=O)NC(=O)c1cn(Nc2ncc(Cl)cc2C(F)(F)F)c(=O)[nH]c1=O	2.2	21.6	-1.6	4.3	-43.6*
